Reference: PubChem BioAssay
For some assays here: Entries with a potency or affinity are not part of this list. Active and inactive are the calls of the source. Unless noted, no rule for the calls is given here.

Assays:
[1] = antimalarial activity against Dd2 strain (AID 2302;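 active = growth inhibition above 50% at the single 2 µM test dose, taken to imply half-maximal potency below 2 µM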;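 also: 0% = DMSO untreated growth and 100% = chloroquine plus artemisinin killed control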); conditions: P. falciparum Dd2 in RBCs, LDH growth readout, 72 h; at 2 µM; stronger effect = higher value
[2] = human hepatoma cell viability loss – ATP luminescence, cytotoxicity control for P. falciparum antimalarial project, primary screen (AID 2303;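 active = inhibition above 50%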;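 also: 0% = DMSO wells and 100% = digitonin-killed cells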); conditions: HepG2 viability, 24-48 h, at 10 µM, stronger effect = higher value
[3] = target: L-lactate dehydrogenase (Plasmodium falciparum (isolate CDC / Honduras)) (UniProt Q27743); experiment: PfLDH activity inhibition – cell lysate, 3D7 strain, counter-screen for P. falciparum growth inhibition project (AID 2304);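 also: 0% = vehicle and 100% = reference inhibitor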; conditions: P. falciparum 3D7 crude extract, LDH APAD/NBT absorbance; at 2 µM; stronger effect = higher value
Chain of L-lactate dehydrogenase (Plasmodium falciparum (isolate CDC / Honduras)) (Q27743 whole entry, looked up): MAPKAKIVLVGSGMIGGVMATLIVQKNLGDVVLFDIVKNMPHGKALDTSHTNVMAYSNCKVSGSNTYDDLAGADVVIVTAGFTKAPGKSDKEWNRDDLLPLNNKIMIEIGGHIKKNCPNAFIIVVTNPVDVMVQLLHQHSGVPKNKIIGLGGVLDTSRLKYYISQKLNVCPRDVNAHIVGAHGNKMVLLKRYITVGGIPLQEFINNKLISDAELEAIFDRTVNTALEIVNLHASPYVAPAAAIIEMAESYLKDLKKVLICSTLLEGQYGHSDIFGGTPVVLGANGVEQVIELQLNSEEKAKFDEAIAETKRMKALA

[4] = inhibition of 3D7 malaria parasite growth – strain 3D7 (AID 2306);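 also: 0% = DMSO wells and 100% = chloroquine plus artemisinin control wells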; conditions: P. falciparum 3D7 erythrocytic growth, LDH absorbance, 72 h; at 2 µM; stronger effect = higher value
[5] = target: Calcium-dependent protein kinase 1 (Plasmodium falciparum (isolate 3D7)) (UniProt P62344); experiment: PfCDPK1 kinase inhibitors, biochemical, TCAMS library (AID 1159585; cut-off not given, nearly all actives have IC50 up to about 0.98 µM;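 also: inhibitors leave more ATP so luminescence rises with inhibition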); conditions: recombinant PfCDPK1, Kinase-Glo ATP depletion luminescence
Chain of Calcium-dependent protein kinase 1 (Plasmodium falciparum (isolate 3D7)) (P62344 whole entry, looked up): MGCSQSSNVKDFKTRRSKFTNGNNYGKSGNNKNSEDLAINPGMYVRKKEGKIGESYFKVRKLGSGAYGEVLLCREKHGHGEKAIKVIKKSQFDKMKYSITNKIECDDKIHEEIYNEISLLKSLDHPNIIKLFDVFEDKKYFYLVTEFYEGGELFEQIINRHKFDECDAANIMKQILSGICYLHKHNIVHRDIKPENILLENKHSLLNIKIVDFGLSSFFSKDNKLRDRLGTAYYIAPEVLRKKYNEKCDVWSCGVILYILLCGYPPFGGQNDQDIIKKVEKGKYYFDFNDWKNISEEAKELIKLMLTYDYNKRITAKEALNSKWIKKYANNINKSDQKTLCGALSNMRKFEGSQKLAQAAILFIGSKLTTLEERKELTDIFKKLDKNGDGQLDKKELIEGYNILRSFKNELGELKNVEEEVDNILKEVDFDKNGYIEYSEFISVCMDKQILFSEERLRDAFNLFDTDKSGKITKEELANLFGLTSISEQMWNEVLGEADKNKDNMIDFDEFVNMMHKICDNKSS

[6] = target: Plasmodium falciparum protein kinase 6 (PK6, PF3D7_1337100) (UniProt Q8IDW1); experiment: PfPK6 kinase inhibitors, biochemical, TCAMS library (AID 1159586); conditions: recombinant PfPK6, Kinase-Glo ATP depletion luminescence
Chain of Plasmodium falciparum protein kinase 6 (PK6, PF3D7_1337100) (Q8IDW1 1-305): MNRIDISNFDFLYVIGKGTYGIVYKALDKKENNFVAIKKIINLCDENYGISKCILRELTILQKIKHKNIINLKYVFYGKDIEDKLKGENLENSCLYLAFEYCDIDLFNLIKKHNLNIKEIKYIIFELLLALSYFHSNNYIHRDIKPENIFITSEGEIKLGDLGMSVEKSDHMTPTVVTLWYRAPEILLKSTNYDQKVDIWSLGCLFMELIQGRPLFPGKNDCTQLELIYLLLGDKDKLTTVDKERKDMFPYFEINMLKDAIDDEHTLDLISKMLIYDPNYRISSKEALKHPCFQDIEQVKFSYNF

[7] = target: Protein kinase 7 (PK7), Plasmodium falciparum 3D7 (PF3D7_0213400) (UniProt Q7YTF7); experiment: inhibition of Plasmodium PK7 catalytic activity – biochemical, TCAMS antimalarial set, Kinase-Glo luminescence (AID 1159587); conditions: recombinant PfPK7, Kinase-Glo ATP depletion luminescence
Chain of Protein kinase 7 (PK7), Plasmodium falciparum 3D7 (PF3D7_0213400) (Q7YTF7 1-343): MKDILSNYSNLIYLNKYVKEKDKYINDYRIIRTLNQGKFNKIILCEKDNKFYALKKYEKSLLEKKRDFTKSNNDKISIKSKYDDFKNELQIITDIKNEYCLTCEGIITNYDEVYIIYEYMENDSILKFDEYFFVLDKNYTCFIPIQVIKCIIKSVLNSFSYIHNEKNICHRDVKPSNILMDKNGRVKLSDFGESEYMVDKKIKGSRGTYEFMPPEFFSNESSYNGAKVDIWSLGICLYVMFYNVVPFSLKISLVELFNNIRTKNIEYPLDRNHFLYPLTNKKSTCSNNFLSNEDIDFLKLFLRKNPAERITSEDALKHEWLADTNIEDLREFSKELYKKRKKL

[8] = target: Calcium-dependent protein kinase 4 (Plasmodium falciparum (isolate 3D7)) (UniProt Q8IBS5); experiment: PfCDPK4 kinase inhibitors, biochemical, TCAMS library (AID 1159588; cut-off not given, nearly all actives have IC50 up to about 0.91 µM); conditions: recombinant PfCDPK4, Kinase-Glo ATP depletion luminescence
Chain of Calcium-dependent protein kinase 4 (Plasmodium falciparum (isolate 3D7)) (Q8IBS5 whole entry, looked up): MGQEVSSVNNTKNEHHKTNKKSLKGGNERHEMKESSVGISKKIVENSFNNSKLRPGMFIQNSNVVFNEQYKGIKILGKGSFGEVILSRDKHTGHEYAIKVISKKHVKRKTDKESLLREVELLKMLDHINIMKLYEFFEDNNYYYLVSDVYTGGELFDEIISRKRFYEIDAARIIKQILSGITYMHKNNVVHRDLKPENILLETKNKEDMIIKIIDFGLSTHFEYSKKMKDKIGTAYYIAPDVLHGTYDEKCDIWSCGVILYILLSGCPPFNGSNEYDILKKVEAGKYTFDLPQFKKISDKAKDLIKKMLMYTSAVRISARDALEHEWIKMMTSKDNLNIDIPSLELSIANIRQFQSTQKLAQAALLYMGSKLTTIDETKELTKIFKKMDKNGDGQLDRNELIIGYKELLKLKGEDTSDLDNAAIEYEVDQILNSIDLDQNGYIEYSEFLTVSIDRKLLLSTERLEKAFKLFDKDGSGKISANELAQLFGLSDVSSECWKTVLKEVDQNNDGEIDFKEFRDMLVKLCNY

CCN(CC)CCNc1ccnc2c3ccccc3n(C)c12
active: growth inhibition [1] 99% | growth inhibition [4] 101%
inactive: inhibition [2] 14% | inhibition [3] -4% | outcome [5] | outcome [6] | outcome [7] | outcome [8]

O=C(CCNc1ccnc(NCCc2ccc(F)cc2)n1)Nc1ccccc1
inactive: growth inhibition [1] 10% | inhibition [2] 9% | inhibition [3] -4% | outcome [5] | outcome [6] | outcome [7] | outcome [8]
active: growth inhibition [4] 95%

COc1ccc2ccccc2c1C=NNc1cc(C)nc2cc(C(F)(F)F)ccc12
inactive: growth inhibition [1] 4% | inhibition [2] 1% | inhibition [3] 0% | outcome [5] | outcome [6] | outcome [7] | outcome [8]
active: growth inhibition [4] 92%

CCCCCCn1c(Sc2ccc(C#N)c([N+](=O)[O-])c2)nnc1-c1cccs1
active: growth inhibition [1] 60% | growth inhibition [4] 97%
inactive: inhibition [2] 26% | inhibition [3] -4% | outcome [5] | outcome [6] | outcome [7] | outcome [8]

O=C(Nc1ccc(N2CCN(Cc3ccccc3Cl)CC2)cc1)c1ccc([N+](=O)[O-])o1
active: growth inhibition [1] 67% | inhibition [2] 100% | growth inhibition [4] 91%
inactive: inhibition [3] -4% | outcome [5] | outcome [6] | outcome [7] | outcome [8]

COc1ccc2nccc([C@@H](O)CN3CCC(NCc4cc5ccccc5nn4)CC3)c2c1
active: growth inhibition [4] 94%
inactive: growth inhibition [1] 16% | inhibition [2] 5% | inhibition [3] -1% | outcome [5] | outcome [6] | outcome [7] | outcome [8]

Cc1cc(Nc2c(C(N)=O)cnc3cc(-c4ccoc4)ccc23)ccc1N1CCN(C)CC1
active: growth inhibition [1] 100% | growth inhibition [4] 101%
inactive: inhibition [2] 7% | inhibition [3] 1% | outcome [5] | outcome [6] | outcome [7] | outcome [8]

Cc1c(C)c2c(c(C)c1O)CC[C@@](C)(C(=O)N1CCC(CCN3CCC(c4c[nH]c5ccccc45)CC3)CC1)O2
active: growth inhibition [1] 91% | growth inhibition [4] 98%
inactive: inhibition [2] 37% | inhibition [3] 6% | outcome [5] | outcome [6] | outcome [7] | outcome [8]

COc1ccc2nccc([C@@H](O)CN3CCC(NC(=O)/C=C/c4cc(F)cc(Br)c4)CC3)c2c1
active: growth inhibition [1] 50% | growth inhibition [4] 95%
inactive: inhibition [2] 24% | inhibition [3] 7% | outcome [5] | outcome [6] | outcome [7] | outcome [8]

Cc1cccc(-c2nn(-c3ccccc3)cc2C(=O)Nc2nnc(C)o2)c1
inactive: inhibition [2] 38% | inhibition [3] 4% | outcome [5] | outcome [6] | outcome [7] | outcome [8]
active: growth inhibition [1] 63% | growth inhibition [4] 84%

Cc1cc(OCCCn2ccnc2)ccc1-c1csc(NC(N)=NCc2ccccc2)n1
active: growth inhibition [4] 92%
inactive: growth inhibition [1] 42% | inhibition [2] 26% | inhibition [3] 2% | outcome [5] | outcome [6] | outcome [7] | outcome [8]

Cc1cc(N[C@@H](Cc2ccccc2)C(=O)NC2CCCC2)nc(NCCc2ccc(F)cc2)n1
inactive: inhibition [2] 21% | inhibition [3] -2% | outcome [5] | outcome [6] | outcome [7] | outcome [8]
active: growth inhibition [1] 61% | growth inhibition [4] 100%

Cc1ccc(Nc2nnc(SCC(=O)Nc3ccc(CN4CCCC4)cc3)s2)cc1
active: growth inhibition [4] 91%
inactive: growth inhibition [1] -2% | inhibition [2] 4% | inhibition [3] -2% | outcome [5] | outcome [6] | outcome [7] | outcome [8]

CC(C)CNCc1cccc(-c2cccc(CN(CCCN3CCN(C)CC3)C(=O)/C=C/c3ccccc3)c2)c1
active: growth inhibition [1] 88% | growth inhibition [4] 90%
inactive: inhibition [2] 44% | inhibition [3] 7% | outcome [5] | outcome [6] | outcome [7] | outcome [8]

CN1CCN(CC(=O)Nc2ccc(-c3ccc(-c4nc5ccccc5[nH]4)cc3)cc2)CC1
inactive: inhibition [2] 18% | inhibition [3] -1% | outcome [5] | outcome [6] | outcome [7] | outcome [8]
active: growth inhibition [1] 80% | growth inhibition [4] 98%

COc1ccc(NC(=O)c2ccc(-c3nc(-c4ccccc4)cs3)cc2)cc1N1CCN(C)CC1
inactive: growth inhibition [1] 13% | inhibition [2] 17% | inhibition [3] -3% | outcome [5] | outcome [6] | outcome [7] | outcome [8]
active: growth inhibition [4] 93%

OC(CNc1ccnc(Nc2ccc(Cl)cc2)n1)c1ccc(C(F)(F)F)cc1 (stereo unspecified)
active: growth inhibition [1] 94% | growth inhibition [4] 101%
inactive: inhibition [2] -2% | inhibition [3] -6% | outcome [5] | outcome [6] | outcome [7] | outcome [8]

COc1cccc(CN2CCC3(CC2)CN(C(=O)Nc2ccc(Cl)c(Cl)c2)C3)c1
active: growth inhibition [4] 97%
inactive: growth inhibition [1] 2% | inhibition [2] 29% | inhibition [3] 2% | outcome [5] | outcome [6] | outcome [7] | outcome [8]

CCCN(CCCCNC(=O)c1ccc(-c2cccnc2)cc1)C1CCc2c(O)cccc2C1 (stereo unspecified)
active: growth inhibition [4] 87%
inactive: growth inhibition [1] 16% | inhibition [2] -1% | inhibition [3] 0% | outcome [5] | outcome [6] | outcome [7] | outcome [8]

C=CCc1cc(Cc2cnc(N)nc2N)cc(CCC)c1OC
active: growth inhibition [4] 83%
inactive: growth inhibition [1] 1% | inhibition [2] 3% | inhibition [3] 0% | outcome [5] | outcome [6] | outcome [7] | outcome [8]

c1ccc(Oc2ccc(Nc3ccnc4ccc(-c5ccco5)cc34)cc2)cc1
active: growth inhibition [4] 87%
inactive: growth inhibition [1] 32% | inhibition [2] -4% | inhibition [3] -1% | outcome [5] | outcome [6] | outcome [7] | outcome [8]

CN(C)CCn1c(=N)n(CC(O)c2ccc(Cl)c(Cl)c2)c2ccccc21 (stereo unspecified)
inactive: growth inhibition [1] 6% | inhibition [2] 20% | inhibition [3] -2% | outcome [5] | outcome [6] | outcome [7] | outcome [8]
active: growth inhibition [4] 99%

CN1CCN(CC(O)CNC(=O)Nc2ccc(Br)cc2)CC1 (stereo unspecified)
active: growth inhibition [1] 100% | growth inhibition [4] 100%
inactive: inhibition [2] 5% | inhibition [3] -2% | outcome [5] | outcome [6] | outcome [7] | outcome [8]

CC1(C)N=C(N)N=C(N)N1OCCCc1c(Cl)cccc1Cl
active: growth inhibition [1] 97% | inhibition [2] 71% | growth inhibition [4] 95%
inactive: inhibition [3] 3% | outcome [5] | outcome [6] | outcome [7] | outcome [8]

COc1ccc(-c2ccc(NC(=O)c3cccc(C#N)c3)cc2)cc1CN1CCCN(C)CC1
active: growth inhibition [1] 70% | growth inhibition [4] 102%
inactive: inhibition [2] 26% | inhibition [3] 6% | outcome [5] | outcome [6] | outcome [7] | outcome [8]

Cc1cc(NCCC(=O)NCc2cccc(F)c2)nc(Nc2ccccc2)n1
inactive: growth inhibition [1] 15% | inhibition [2] -4% | inhibition [3] -3% | outcome [5] | outcome [6] | outcome [7] | outcome [8]
active: growth inhibition [4] 94%

Nc1nc(-c2ccccn2)nc(-n2nc(-c3cccc(C(F)(F)F)c3)cc2N)n1
inactive: inhibition [2] 14% | inhibition [3] -5% | outcome [5] | outcome [6] | outcome [7] | outcome [8]
active: growth inhibition [1] 74% | growth inhibition [4] 87%

CCc1cc(OC)c(C(=O)NC2CCN(C[C@H](O)c3ccnc4ccc(OC)cc34)CC2)cc1Br
inactive: inhibition [2] 6% | inhibition [3] 2% | outcome [5] | outcome [6] | outcome [7] | outcome [8]
active: growth inhibition [1] 56% | growth inhibition [4] 98%

Cc1cccc2[nH]c(-c3cccc(-c4cccc(NC(=O)NCc5ccccc5)c4)c3)nc12
active: growth inhibition [4] 94%
inactive: growth inhibition [1] 27% | inhibition [2] 12% | inhibition [3] 5% | outcome [5] | outcome [6] | outcome [7] | outcome [8]

Cc1[nH]c(C)c(-c2ccc(-c3ccc4c(c3)OCO4)nc2)c(=O)c1Br
inactive: inhibition [2] -6% | inhibition [3] -8% | outcome [5] | outcome [6] | outcome [7] | outcome [8]
active: growth inhibition [1] 96% | growth inhibition [4] 96%

COc1cccc(-c2csc(C(=O)NCC3CCN(Cc4ccc(C(C)(C)C)cc4)C3)c2)c1 (stereo unspecified)
active: growth inhibition [4] 95%
inactive: growth inhibition [1] 10% | inhibition [2] 30% | inhibition [3] -2% | outcome [5] | outcome [6] | outcome [7] | outcome [8]

Cc1csc(-c2nc(NCc3cccnc3)ncc2-c2ccsc2)n1
active: growth inhibition [1] 74% | growth inhibition [4] 87%
inactive: inhibition [2] -5% | inhibition [3] -1% | outcome [5] | outcome [6] | outcome [7] | outcome [8]

Clc1cc2c(Nc3ccc(Oc4ccccc4)cc3)ccnc2cc1-c1ccc(CNCCN2CCOCC2)o1
inactive: inhibition [2] -2% | inhibition [3] -4% | outcome [5] | outcome [6] | outcome [7] | outcome [8]
active: growth inhibition [1] 89% | growth inhibition [4] 100%

NC1CCCN(Cc2ccc(-c3cccc(-c4nc5ccccc5[nH]4)c3)cc2)C1 (stereo unspecified)
inactive: growth inhibition [1] 26% | inhibition [2] 26% | inhibition [3] 2% | outcome [5] | outcome [6] | outcome [7] | outcome [8]
active: growth inhibition [4] 95%

CCOC(=O)C1CCN(CCOc2cc(NC(=O)/C=C/c3ccccc3Cl)ccc2Br)CC1
inactive: growth inhibition [1] 29% | inhibition [2] 6% | inhibition [3] -2% | outcome [5] | outcome [6] | outcome [7] | outcome [8]
active: growth inhibition [4] 87%

CC(C)C[C@H](NC(=O)c1ccc(OCCN2CCOCC2)cc1)C(=O)N[C@H](/C=N/NC(=O)c1ccccc1)CCc1ccccc1
active: growth inhibition [1] 90% | growth inhibition [4] 98%
inactive: inhibition [2] 17% | inhibition [3] -3% | outcome [5] | outcome [6] | outcome [7] | outcome [8]

C=CCC(C(=O)Nc1ccnc2ccc(OC)cc12)C1CCN(CCCCCCC)CC1 (stereo unspecified)
active: growth inhibition [1] 84% | growth inhibition [4] 86%
inactive: inhibition [2] 20% | inhibition [3] -7% | outcome [5] | outcome [6] | outcome [7] | outcome [8]
